Results filed as inconclusive are left out. A number with no mark means an inactive call. Calls of active or inactive are those of the source. Calls follow the shape of the dose curve; as a rule, active = well fitted cell-killing curve with a large enough effect in the repeat runs; inconclusive = weak or mixed curves, or effect the other way; inactive = flat fitted curve, though single readings scatter.
Experiment: qHTS RealTime-Glo MT Cell Viability Assay in HEK293 cells - 40 hour (AID 1224874); also: nearly all actives have a fitted effect of over 50% in size
Conditions: RealTime-Glo luminescence; max response: active compounds read low
From the text: U.S. Tox21 Program National Center for Advancing Translational Sciences [NCATS] NIH Chemical Genomics Center [NCGC] U.S. Environmental Protection Agency [EPA] National Institutes of Environmental Health Sciences [NIEHS] National Toxicology Program [NTP] U.S. Food and Drug Administration [FDA] Tox21 Assay Overview: Measure of cell viability is critical in the cell-base assay. Analysis of cell viability is necessary for the characterization of cell responses to cytotoxic drugs and environmental stress. A RealTime-Glo MT Cell Viability Assay to monitor cell viability in real time of continues cell culture during 40 hours of compound treatment was used to screen Tox21 10K library compounds in Hek293 cells. The RealTime-Glo MT Cell Viability Assay is a nonlytic, homogeneous, bioluminescent method to measure cell viability in real time using a simple, plate-based method. The assay involves adding NanoLuc luciferase and a cell-permeant prosubstrate to cells in culture. Viable cells reduce the proprietary prosubstrate to generate a substrate for NanoLuc luciferase. This substrate diffuses from cells into the surrounding culture medium, where it is rapidly used by the NanoLuc Enzyme to produce a luminescent signal. The signal correlates with the number of viable cells, making the assay well suited for cytotoxicity studies.
Tox21 Assay Protocol Summary: The mixture of Hek293 cell suspension and reagents were dispensed at 600cells/6 ul/well in 1536-well tissue culture treated black solid bottom plates using a Multidrop dispenser. After the assay plates were incubated at a 37 C/5% CO2 incubator for 5 hours, 23 nL of compounds dissolved in DMSO, positive and negative controls was transferred to the assay plate by a pintool work station. The plates were incubated at 37 C for 40 hours. The luminescence intensity were measured at 0h, 8h, 16h, 24h, 32h and 40h time points using ViewLux plate reader during compound treatment.
% is scaled to controls: 0 for no effect and ±100 for the full control effect; potency is read from the fitted curve at half-maximal effect.

Row | Compound | max response [%] | Potency
1 | CCCCCCC(C)(C)C(=O)O | 4.14 | –
2 | Cc1cc(C)cc(N)c1 | -4.23 | –
3 | C=CC(=O)[O-].C=CC(=O)[O-].[Zn+2] | 0.547 | –
4 | CC(=O)c1ccc([N+](=O)[O-])cc1 | 11.2 | –
5 | CNC(=O)c1cnn(-c2nc(N)c3ncn([C@@H]4O[C@H](CO)[C@@H](O)[C@H]4O)c3n2)c1 | 4.42 | –
6 | CCOc1ccc(Cc2nccc3cc(OCC)c(OCC)cc23)cc1OCC | – | 5.35 µM (active)
7 | CCC(C)(C)OC | 7.38 | –
8 | O=c1[nH]c2ccc(Cl)cc2o1 | -0.887 | –
9 | C[C@H]1C[C@H](O)c2ccsc2S1(=O)=O | 2.25 | –
10 | CCOC(=O)c1ccc(OCCN2C[C@H](O)[C@@H](O)[C@H](O)[C@H]2CO)cc1 | 1.01 | –
11 | C=C(C)CCCC(C)CCO (stereo not given) | -17.9 | –
12 | NCCNCCO | 20.2 | –
13 | CC=C(Cl)Cl | 12.6 | –
14 | CC(CN(C)C)C(C)(O)Cc1ccc(Cl)cc1 (stereo not given) | -0.684 | –
15 | C=C(C)C(=O)OCCOCCOC(=O)C(=C)C | 1.33 | –
16 | O=[N+]([O-])c1ccc(O/N=C/c2cc(Br)c(O)c(Br)c2)c([N+](=O)[O-])c1 | – | 43.4 µM (active)
17 | Oc1cccc(Nc2ccccc2)c1 | – | 12.8 µM (active)
18 | C/C=C(/C(=C/C)c1ccc(O)cc1)c1ccc(O)cc1 | – | 19 µM (active)
19 | COc1cc(Nc2c(C#N)cnc3cc(OCCCN4CCN(C)CC4)c(OC)cc23)c(Cl)cc1Cl | – | 7.56 µM (active)
20 | Cc1cc(C)c(N)cc1C | 1.12 | –

Row | Compound | max response [%] | Potency
21 | O=C(O)c1cccc(-c2noc(-c3ccccc3F)n2)c1 | 2.77 | –
22 | NC1[C@H]2CN(c3nc4c(cc3F)c(=O)c(C(=O)O)cn4-c3ccc(F)cc3F)C[C@@H]12 (stereo not given in full) | -27.4 | –
23 | CO[C@]1(NC(=O)CSC(F)F)C(=O)N2C(C(=O)O)=C(CSc3nnnn3CCO)CO[C@H]21 | 21.2 | –
24 | C=C(C)[C@@H]1CCC2=CCC[C@@H](C)[C@]2(C)C1 | 0.724 | –
25 | O=C(O)c1ccc(OCCCOc2ccc(C(=O)O)cc2)cc1 | 1.73 | –
26 | OCCN1CCN(CCCN2c3ccccc3Sc3ccc(Cl)cc32)CC1 | – | 23.9 µM (active)
27 | O=C1c2ccccc2C(=O)N1CCc1noc(-c2ccc(CN3CCCCCC3)s2)n1 | – | 20.1 µM (active)
28 | COc1ccccc1NC(=O)c1cc2ccccc2cc1O | – | 34.7 µM (active)
29 | CC(C)C=O | 0.0745 | –
30 | Cc1cc2c(OCC(CNC(C)(C)C)OC(=O)c3ccccc3)cccc2[nH]1 (stereo not given) | -21.5 | –
31 | CC(C)C[C@H](NC(=O)[C@H](CCc1ccccc1)NC(=O)CN1CCOCC1)C(=O)N[C@@H](Cc1ccccc1)C(=O)N[C@@H](CC(C)C)C(=O)[C@@]1(C)CO1 | – | 0.0268 µM (active)
32 | CC(C)Nc1cccnc1N1CCN(C(=O)c2cc3cc(NS(C)(=O)=O)ccc3[nH]2)CC1 | -29 | –
33 | CC(=O)OCC(=O)NCCCOc1cccc(CN2CCCCC2)c1 | 1.71 | –
34 | COc1cc(C(=O)NC2CCN(C)CC2)ccc1Nc1ncc2c(n1)N(C1CCCC1)CC(F)(F)C(=O)N2C | – | 0.0179 µM (active)
35 | COC(=O)CCS | 21.6 | –
36 | Clc1ccc(Nc2nnc(Cc3ccncc3)c3ccccc23)cc1 | – | 19 µM (active)
37 | O=[N+]([O-])c1ccc(Nc2ccc(Nc3ccccc3)c(S(=O)(=O)O)c2)c([N+](=O)[O-])c1 | 5.22 | –
38 | CCCC(=O)C(=O)O | 13.4 | –
39 | Nc1cccc2c1CN(C1CCC(=O)NC1=O)C2=O (stereo not given) | 2.81 | –
40 | OCCOCC#CCOCCO | 7.98 | –
